Laboratory results reported in PubChem BioAssay (NCI).
This is part of a sample that, as a whole, favours compounds with a hit. Of some 79,000 tested, about 15% had one in any assay. A number with no mark means an inactive call. Active and inactive are the calls of the source. No stated cut-off is given here; in the data, active means growth inhibition above about 70%; inactive means the rest.

experiment: NCI Yeast Anticancer Drug Screen. Data for the bub3 strain (AID 167); settings: S. cerevisiae bub3 mutant strain, at 50.0 µM, stronger effect = higher value
Outline: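 Yeast carrying a defined mutation is treated with each compound, and growth is compared with that of vehicle-exposed cells to give inhibition.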

SMILES | growth inhibition
Cc1cccc2c(C(O)CBr)cc(-c3ccc(Cl)cc3)nc12 (stereo not given) | 92.5% (active)
CN(C)C[C@H]1CC[C@@H](CN(C)C)C1=O | 34.5%
CC1=C(SCCO)C(=O)c2ccccc2C1=O | 81.2% (active)
COC(=O)CCNc1c2ccccc2nc2cccc([N+](=O)[O-])c12 | 84% (active)
CC(/C=C/c1ccc2c(c1)OCO2)[N+](=O)[O-] (stereo not given) | 99% (active)
COC(=O)C1=C(C)NC(C)=C(C(=O)OCCCN2CCC(c3ccccc3)(c3ccccc3)CC2)C1c1cccc([N+](=O)[O-])c1 (stereo not given) | 97% (active)
CCOC(=O)c1cnc2c(C(F)(F)F)cccc2c1N=[N+]=[N-] | 67.3%
O=[N+]([O-])c1cc2no[n+]([O-])c2cc1N1CCCCC1 | 91.3% (active)
COC(=O)c1ccc(NCC2=CC(=O)C=CC2=O)cc1O | 91.1% (active)
CCCCCCCCNC(=O)C1=C(C)NC(C)=C(C(=O)NCCCCCCCC)C1 | -6.55%
S=C(Nc1ccc(Cl)c(Cl)c1)SCc1ccc2c(c1)OCO2 | 88.2% (active)
O=S(=O)(CCCl)c1ccccc1Cl | 90.7% (active)
Nc1ccccc1CC(O)C(=O)O (stereo not given) | 83.8% (active)
CN(C)c1ccc(Sc2ccc3nc(N)nc(N)c3c2)cc1 | 21.9%
CC(C)C1=CCC2C(=C1)CCC1C(C)(C(=O)O)CCCC21C (stereo not given) (tested in a mixture with another compound) | 85.5% (active)
Cc1ccc(S(=O)(=O)Oc2cc(Cl)c(Cl)cc2Cl)cc1 | 10.2%
CSC(=S)Nc1cc(C)ccn1 | 86% (active)
CC(C)c1cc(C(C)C)c(O)c(C([O-])[O-])c1.CC(C)c1cc(C(C)C)c(O)c(C([O-])[O-])c1.CC(C)c1cc(C(C)C)c(O)c(C([OH2+])[OH2+])c1.CC(C)c1cc(C(C)C)c(O)c(C([OH2+])[OH2+])c1.[Cu+2].[Cu+2].[OH3+].[OH3+] | 96.7% (active)
Cc1cc(I)ccc1N | 86.8% (active)
CC(Br)C(=O)c1ccc2cc(Br)c3ccccc3c2c1 (stereo not given) | 58%

SMILES | growth inhibition
O=C(Nc1ccccc1)OCCc1ccc(Cl)c(Cl)c1 | 90.2% (active)
O=Cc1cccc2ccc3ccccc3c12 | 98.7% (active)
O=[N+]([O-])CC(SCc1ccccc1)c1ccc2c(c1)OCO2 (stereo not given) | 92.2% (active)
CC1(Cl)CC(O)C2(CC1Br)C1(C)OC1C1OC1(Br)C2(C)C (stereo not given) | 73.5% (active)
Cc1cc(O)cc(O)c1N=Nc1ccc([N+](=O)[O-])cc1 | 43.1%
CCCCCCCCCCCCCC[N+](C)(CC(=O)[O-])Cc1ccccc1 (stereo not given) | 98.9% (active)
CC1=NN(c2cccc(Cl)c2)C(=O)C1 | 57.1%
CC(=O)OCc1ccc(O)c(C=O)c1 | 2.85%
Cc1ccc2ccc3cccc4ccc1c2c34 | 61.5%
Cc1nc(-[n+]2nc(-c3ccncc3)nn2-c2ccccc2)sc1C | 48%
C(CCSC1=NCCN1)CSC1=NCCN1 (tested in a mixture with another compound) | 99% (active)
CCCCCCCCCCC(=O)Cl | 12.1%
COC1C=COC2(C)Oc3c(C)c(O)c4c(c3C2=O)/C(=N/C2CCC(O)OC2C)C=C(NC(=O)/C(C)=C\C(=O)C2CC2C(O)C(C)C(O)C(C)C(OC(C)=O)C1C)C4=O (stereo not given) | 23.4%
S=c1[nH]nc(Nc2ccc(Cl)cc2)s1 | 88.8% (active)
O=C1CSC(/C=C/c2ccccc2)N1c1ccc(-c2ccc(-n3c(-c4ccccc4)nc4ccccc4c3=O)cc2)cc1 (stereo not given) | 75% (active)
O=C1C=CC(=O)N1c1ccc2c(c1)Cc1cc(NC(=O)C(F)(F)F)ccc1-2 | 84.6% (active)
Brc1ccc(-c2cc3c(cc2C2SCCS2)OCO3)cc1 | 44.9%
Oc1ccc2ccccc2c1C(c1ccc(Cl)cc1)c1c(O)ccc2ccccc12 | 78.2% (active)
C[CH2][Sn]([CH2]C)([O]C(=O)C(OC(C)=O)c1ccccc1)[O]C(=O)C(OC(C)=O)c1ccccc1 (stereo not given) | 54.4%
Cc1ccc2ccc(O)cc2c1 | 86.7% (active)

same assay, conditions: S. cerevisiae bub3 mutant strain, at 100.0 µM, stronger effect = higher value

SMILES | growth inhibition
Cc1cccc2c(C(O)CBr)cc(-c3ccc(Cl)cc3)nc12 (stereo not given) | 45%
CN(C)C[C@H]1CC[C@@H](CN(C)C)C1=O | 63%
CC1=C(SCCO)C(=O)c2ccccc2C1=O | 29%
COC(=O)CCNc1c2ccccc2nc2cccc([N+](=O)[O-])c12 | 99% (active)
CC(/C=C/c1ccc2c(c1)OCO2)[N+](=O)[O-] (stereo not given) | 98% (active)
COC(=O)C1=C(C)NC(C)=C(C(=O)OCCCN2CCC(c3ccccc3)(c3ccccc3)CC2)C1c1cccc([N+](=O)[O-])c1 (stereo not given) | 90% (active)
CCOC(=O)c1cnc2c(C(F)(F)F)cccc2c1N=[N+]=[N-] | 92% (active)
O=[N+]([O-])c1cc2no[n+]([O-])c2cc1N1CCCCC1 | 96% (active)
COC(=O)c1ccc(NCC2=CC(=O)C=CC2=O)cc1O | 93% (active)
CCCCCCCCNC(=O)C1=C(C)NC(C)=C(C(=O)NCCCCCCCC)C1 | 2%
S=C(Nc1ccc(Cl)c(Cl)c1)SCc1ccc2c(c1)OCO2 | 96% (active)
O=S(=O)(CCCl)c1ccccc1Cl | 98% (active)
Nc1ccccc1CC(O)C(=O)O (stereo not given) | 92% (active)
CN(C)c1ccc(Sc2ccc3nc(N)nc(N)c3c2)cc1 | -9%
CC(C)C1=CCC2C(=C1)CCC1C(C)(C(=O)O)CCCC21C (stereo not given) (tested in a mixture with another compound) | 95% (active)
Cc1ccc(S(=O)(=O)Oc2cc(Cl)c(Cl)cc2Cl)cc1 | -4%
CSC(=S)Nc1cc(C)ccn1 | 83% (active)
CC(C)c1cc(C(C)C)c(O)c(C([O-])[O-])c1.CC(C)c1cc(C(C)C)c(O)c(C([O-])[O-])c1.CC(C)c1cc(C(C)C)c(O)c(C([OH2+])[OH2+])c1.CC(C)c1cc(C(C)C)c(O)c(C([OH2+])[OH2+])c1.[Cu+2].[Cu+2].[OH3+].[OH3+] | 70% (active)
Cc1cc(I)ccc1N | 94% (active)
CC(Br)C(=O)c1ccc2cc(Br)c3ccccc3c2c1 (stereo not given) | -3%

SMILES | growth inhibition
O=C(Nc1ccccc1)OCCc1ccc(Cl)c(Cl)c1 | 52%
O=Cc1cccc2ccc3ccccc3c12 | 97% (active)
O=[N+]([O-])CC(SCc1ccccc1)c1ccc2c(c1)OCO2 (stereo not given) | 97% (active)
CC1(Cl)CC(O)C2(CC1Br)C1(C)OC1C1OC1(Br)C2(C)C (stereo not given) | 98% (active)
Cc1cc(O)cc(O)c1N=Nc1ccc([N+](=O)[O-])cc1 | 62%
CCCCCCCCCCCCCC[N+](C)(CC(=O)[O-])Cc1ccccc1 (stereo not given) | 98% (active)
CC1=NN(c2cccc(Cl)c2)C(=O)C1 | 29%
CC(=O)OCc1ccc(O)c(C=O)c1 | -11%
Cc1ccc2ccc3cccc4ccc1c2c34 | 58%
Cc1nc(-[n+]2nc(-c3ccncc3)nn2-c2ccccc2)sc1C | 18%
C(CCSC1=NCCN1)CSC1=NCCN1 (tested in a mixture with another compound) | 98% (active)
CCCCCCCCCCC(=O)Cl | 54%
COC1C=COC2(C)Oc3c(C)c(O)c4c(c3C2=O)/C(=N/C2CCC(O)OC2C)C=C(NC(=O)/C(C)=C\C(=O)C2CC2C(O)C(C)C(O)C(C)C(OC(C)=O)C1C)C4=O (stereo not given) | 91% (active)
S=c1[nH]nc(Nc2ccc(Cl)cc2)s1 | 9%
O=C1CSC(/C=C/c2ccccc2)N1c1ccc(-c2ccc(-n3c(-c4ccccc4)nc4ccccc4c3=O)cc2)cc1 (stereo not given) | 79% (active)
O=C1C=CC(=O)N1c1ccc2c(c1)Cc1cc(NC(=O)C(F)(F)F)ccc1-2 | 39%
Brc1ccc(-c2cc3c(cc2C2SCCS2)OCO3)cc1 | 22%
Oc1ccc2ccccc2c1C(c1ccc(Cl)cc1)c1c(O)ccc2ccccc12 | 87% (active)
C[CH2][Sn]([CH2]C)([O]C(=O)C(OC(C)=O)c1ccccc1)[O]C(=O)C(OC(C)=O)c1ccccc1 (stereo not given) | 88% (active)
Cc1ccc2ccc(O)cc2c1 | 88% (active)
